# Bioassay records as filed in PubChem.
# Pf growth 48h – Primary qHTS for delayed death inhibitors of the malarial parasite plastid, 48 hour incubation. P. falciparum luciferase growth in erythrocytes, 48 h. Potency, µM (doses to about 28.7 µM), usual class: inhibitors. actives 5.9% (n = 310,000)
#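 Compounds are pin-transferred into medium, infected erythrocytes (2% hematocrit, 0.1% parasitemia final) are added, and plates sit one parasite generation at 37 C in 5% CO2. Detection reagent is then added and luminescence measured.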
# Vaccinia mCherry – qHTS for Stage-Specific Inhibitors of Vaccinia Orthopoxvirus: mCherry Reporter Primary qHTS. Vaccinia virus mCherry reporter infection, fluorescence. Potency, µM (top dose mostly 36.5 µM), hits mostly inhibitors. actives 0.63% (n = 310,000); calls by dose curve; tested in A549 cells; further: nearly all actives have a fitted effect of over 35% in size
# AMA1-RON2 inh – qHTS for Inhibitors of AMA1-RON; Towards Development of Antimalarial Drug Lead: Primary Screen. Plasmodium falciparum AMA1 (3D7) - RON2 peptide interaction. AlphaScreen AMA1-biotinylated RON2 peptide binding. Potency, µM (series often up to 58.2 µM), hits mostly inhibitors. actives 0.2% (n = 360,000); further: nearly all actives have a fitted effect of over 45% in size
#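 AMA1 (3D7) with his tag at 25 nM final met compounds first, then biotinylated RON2 peptide at 25 nM; detection used donor plus acceptor beads, 10 µg/mL apiece, read by AlphaScreen after 30 min at room temperature.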
# Pf growth 96h – Primary qHTS for delayed death inhibitors of the malarial parasite plastid, 96 hour incubation. P. falciparum luciferase reporter growth, 96 h. Potency, µM (titrated, usually from 28.7 µM), usual class: inhibitors. actives 6.9% (n = 320,000)
#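 Plates of compound plus infected erythrocytes (2% hematocrit, 0.05% parasitemia final) incubate 96 hours, 37 C, 5% CO2. Detection reagent added; reduced luminescence from the parasites' luciferase reporter flags inhibition.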
# Vaccinia Venus – qHTS for Stage-Specific Inhibitors of Vaccinia Orthopoxvirus: Venus Reporter Primary qHTS; Vaccinia virus Venus reporter expression, fluorescence; Potency, µM (top dose mostly 36.5 µM), actives largely listed as inhibitors; actives 0.46% (n = 330,000); AID 720580, 2013; calls by dose curve; tested in A549 cells; further: nearly all actives have a fitted effect of over 30% in size
# A number is an active result; - = inactive; ? = inconclusive; . = no result given; [ ] = another dose, or the depositor's remark. Only some compounds are listed: those with a hit (about 8.7% of all), similar ones and a draw of the others. Unless noted, the call rests on the fitted dose curve; in most records, active means well fitted curve in the direction sought with a large enough effect; inconclusive means small, poorly fitted or top-dose-only effect, or another doubt; inactive means no such curve, though single readings can be large; an effect the other way counts as inactive or inconclusive.
SMILES,Pf growth 48h,Vaccinia mCherry,AMA1-RON2 inh,Pf growth 96h,Vaccinia Venus
CCCCN1CC(=O)N2[C@H]3c4ccc(OC)cc4OC[C@@H]3[C@H](c3ccccc3)[C@]2(C)C1=O,2.1µM,-,-,7.4µM,-
Cc1cc(C[n+]2ccccc2)c2nsnc2c1,2.1µM,-,-,.,?
Cc1cc(C)nc(-n2ncc3c2CC(c2ccc(F)cc2)CC3=O)n1 (stereo unspecified),?,-,-,-,-
CCOC(=O)c1c(C)n(-c2ccc(OC)cc2)c2ccc(O)c(CN(C)C)c12,?,?,-,7.4µM,-
CC(C)(C)N1C(=O)[C@H]2[C@@H](c3ccc(Br)cc3)N3C(=O)N(c4cccc(F)c4)C(=O)[C@@]3(Cc3ccccc3)[C@H]2C1=O,5.2µM,-,-,4.7µM,-
CCOC(=O)C(=CNc1nc(-c2ccccc2)c(C(=O)Nc2ccc(-c3ccccc3)cc2)s1)C(=O)OCC,?,.,-,15µM,.
CCCN(Cc1ccc(N(CC)CC)cc1)CC1CC1,12µM,-,-,1.5µM,-
COc1ccc(C(CCN2CCCC2)c2c(O)cc(OC)cc2OC)cc1 (stereo unspecified),?,-,-,2.9µM,-
CC(Oc1cccc(Cl)c1)C(=O)Nc1ccccc1N1CCCC1 (stereo unspecified),?,-,?,?,-
O=C(NC(c1ccc(Cl)cc1)c1cc(Cl)c2cccnc2c1O)c1cccnc1 (stereo unspecified),1.2µM,-,-,-,-
CCOC(=O)C(=CN=C(N)Nc1nc2ccccc2o1)C(=O)OCC,-,?,-,10µM,-
Cc1cccc(C)c1NC(=O)c1cccc2c1C(=O)N(C1CCCCC1)C2,10µM,?,-,12µM,-
O=C(Cn1nc(C(F)(F)F)c2c1CCCC2)NCCN1CCOCC1,12µM,.,-,15µM,.
CCc1cccc(C)c1NC(=O)CSc1nc2ccccc2nc1N1CCOCC1,.,-,.,.,-
N#Cc1cc2sc3nnc(-c4ccncc4)n3c2cc1C#N,13.1µM,-,-,?,?
O=[N+]([O-])c1ccc(N2CCN(CCO)CC2)cc1Sc1ccccn1,-,-,-,?,-
COC(=O)c1ccc2c(=O)n(CC3CCCO3)c(SCC(=O)Nc3ccccc3Cl)nc2c1 (stereo unspecified),.,.,-,10µM,.
O=C(Cc1ccc(Cl)cc1)NCC(=O)N1CCCCC1,-,-,-,-,-
CC(C)NC(=O)C1CCC(Cn2c(=O)c3sccc3n(CC(=O)NCc3ccccc3)c2=O)CC1 (stereo unspecified),.,-,.,.,-
O=C(NC1CC1)c1ccc(NC(=O)C2CCCCC2)cc1,.,-,-,.,-
O=C1CC(c2ccco2)CC(O)=C1C=NCC1NCCc2ccccc21 (stereo unspecified),10.4µM,-,-,-,-
Cc1cc(C)n(C(C)CC(=O)NCc2ccccc2C)n1 (stereo unspecified),.,-,.,.,-
Cc1ccc(NC(=O)c2c(C)oc3ncnc(N4CCCCC4)c23)c(C)c1,.,-,.,.,-
Cc1ccc(C(=O)NC(=S)Nc2ccc3c(c2)OCCO3)c(C)c1,-,.,-,?,-
Cc1ccc(C(=O)c2cn(Cc3ccc(Cl)cc3)c3nc(C)ccc3c2=O)cc1,?,-,.,12µM,-
SMILES,Pf growth 48h,Vaccinia mCherry,AMA1-RON2 inh,Pf growth 96h,Vaccinia Venus
CCNC1CCC(Nc2ccnc3cc(Cl)ccc23)CC1 (stereo unspecified),.,-,-,.,-
COc1ccc(Br)c(C(=O)OCC(=O)N2CCC(Cc3ccccc3)CC2)c1,13µM,-,-,-,?
COc1cc(C(=O)O/N=C(\N)c2ccncc2)cc(OC)c1OC,9.3µM,-,-,?,-
CC1C/C(=N\NC(=S)NCc2ccccc2)CC(C)(C)C1 (stereo unspecified),.,.,-,4.15µM,.
O=C(CCl)Nc1cccc(Oc2cnccn2)c1,.,.,-,3.7µM,.
CCOC(=O)CSc1nc2c(sc(=S)n2Cc2ccco2)c(=O)n1-c1ccc(F)cc1,10µM,.,-,-,.
Cc1ccc(CNS(=O)(=O)c2c(C)[nH]c(C)c2C(=O)N2CCCCC2)o1,-,-,-,13.1µM,-
O=C(CCCn1c(SCC(=O)NC2CCCCC2)nc2ccccc2c1=O)NCC1CCCO1 (stereo unspecified),?,-,-,12µM,-
COc1ccc(/C=C/c2c(-c3cccc(C)c3)oc3ccc(N4CCOCC4)cc23)cc1,.,?,-,.,-
CCc1ccc(NC(=O)Nc2nnc(N(C)C3CCCCC3)s2)cc1,.,-,.,.,-
Cc1ccc(C(CCN(Cc2ccccc2)C(=O)c2ccco2)c2ccco2)cc1 (stereo unspecified),?,-,-,13.1µM,-
Oc1ccc(CCNc2c3ccccc3nc3ccccc23)cc1O,13µM,?,?,3.3µM,?
CC(Sc1nc(-c2ccccc2)cc(C(F)(F)F)n1)C(=O)N1CCOCC1 (stereo unspecified),?,.,-,1.7µM,-
CCOc1ccc(CNC(=O)Cn2ncc3c(=O)oc4ccc(C)cc4c32)cc1,.,-,.,.,-
O=C(CNc1cccc(C(F)(F)F)c1)Nc1cccc(S(=O)(=O)N2CCCC2)c1,?,.,-,?,.
